The list is not random: actives were taken first. Their share in the collection is about 19%.
DT40 TDP1 CPT: growth inhibition of DT40 Tdp1-/-;hTDP1 cells with camptothecin (screen for TDP1 inhibitors); chicken DT40 Tdp1-/-;hTDP1 cells + 20 nM CPT, ATP luminescence, 48 h; Potency, µM (top dose mostly 46.2 µM), for inactives: at the highest dose activity change, negative = growth inhibition, most hits filed as inhibitors; actives 12% (n = 420,000); also: potency is read from the fitted curve at half-maximal effect; nearly all actives have a fitted effect of over 55% in size
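Chicken DT40 Tdp1-/- cells complemented with human TDP1, 400 cells/well, exposed to compounds plus 20 nM camptothecin for at least 48 h at 37 C; viability read as ATP content by CellTiter-Glo luminescence.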
DT40 TDP1 no CPT: qHTS for Inhibitors of human tyrosyl-DNA phosphodiesterase 1 (TDP1): qHTS in cells in absence of CPT; actives 15% (n = 420,000); Potency, µM (doses to about 46.2 µM), for the others: top-dose activity change, negative = growth inhibition, usual class: inhibitors; DT40 Tdp1-/- hTDP1 cells, no CPT, ATP luminescence, 48 h; also: potency is read from the fitted curve at half-maximal effect; nearly all actives have a fitted effect of over 55% in size
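Cells were dispensed at 400 per well, compounds added by pin tool, plates incubated ≥48 hr at 37 °C, then CellTiter-Glo added for 30 min at room temperature before luminescence reading. Line: DT40 Tdp1-/- complemented with hTDP1; camptothecin omitted.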
HT1080-NT tox: kills 2HG-producing HT-1080-NT fibrosarcoma cells; HT-1080-NT fibrosarcoma viability, CellTiter-Glo ATP luminescence, 48 h; Potency, µM (doses to about 46.1 µM), for inactives: at the highest dose activity, negative = less viability, most hits filed as cytotoxic; actives 1.6% (n = 360,000);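 also: NT is the 2HG producing partner of a matched IDH1 knockdown line; potency is read from the fitted curve at half-maximal effect; 0% = DMSO-treated cells and -100% = media-only wells without cells; nearly all actives have a fitted effect of over 55% in size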
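Toxicity toward the 2HG-producing NT line was scored as %Activity, normalised to DMSO and no-cell wells, from CellTiter-Glo luminescence after 48 hours' treatment.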
IL1B secr inh: inflammasome signaling inhibition, IL-1 beta readout | THP-1 LPS/ATP IL-1B secretion, AlphaLISA, 16 h; hits give low values | activity change, % at 57.5 µM | actives 4.7% (n = 360,000); in the data active = activity change below about -50%; inconclusive = mostly about -30% to -49%
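THP-1 cells pretreated 1 hr with compounds (up to 57.5 uM final), then stimulated with LPS (250 ng/mL final) plus ATP (1.25 mM final); secreted IL-1B measured by AlphaLISA after 16 hr, decreased signal indicating inhibition.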
HT1080 IDH1KD tx: HT-1080 IDH1 knockdown cell toxicity (counter line) | HT-1080 IDH1 knockdown viability, ATP luminescence, 48 h | Potency, µM (series often up to 46.1 µM), inactives show at the highest dose activity, negative = toxicity, usual class: cytotoxic | actives 2% (n = 360,000);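 also: potency is read from the fitted curve at half-maximal effect; 0% = DMSO wells and -100% = cell-free medium wells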
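Luminescent ATP read-out (CellTiter-Glo, 10 min at room temperature) after 48 h compound exposure at 37 °C gave viability of IDH1-knockdown HT-1080 cells. Activity was normalised to DMSO and cell-free wells, then fitted as concentration-response curves.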
Numbers without * were called inactive; ? = inconclusive; · = no result shown; [ ] = another dose, or the depositor's remark. Unless noted, calls follow the shape of the dose curve; as a rule, active = well fitted curve in the direction sought with a large enough effect; inconclusive = small, poorly fitted or top-dose-only effect, or another doubt; inactive = no such curve, though single readings can be large; an effect the other way counts as inactive or inconclusive. Unless noted, % is scaled to controls: 0 for no effect and ±100 for the full control effect.

SMILES | DT40 TDP1 CPT | DT40 TDP1 no CPT | HT1080-NT tox | IL1B secr inh | HT1080 IDH1KD tx
Cc1ccc(NC(=O)C(Cc2ccccc2)NS(=O)(=O)c2ccc3c(c2)CCC(=O)N3)cc1 (centres undefined) | 2.2% | -44.2% | · | · | ·
CC1=Nc2ccc(C)c3nc(C)cc(c23)N1c1ccc(C)cc1 | ? | 16.4µM* | -5.7% | 0.0 | -7.7%
CC1Oc2ccccc2C=C1/C=N/NC(=O)[C@@H](C)NC(=O)OC(C)(C)C (some centres undefined) | ? | ? | 1.4% | ? | 0.2%
CN1C(N)=NC(=O)/C1=C/c1ccccc1F | 10.4% | -4.0% | 3.5% | -4.5 | 4.5%
CCOC(=O)CNC(=O)C1c2ccccc2Oc2ccccc21 | 1.4% | 0.0% | -2.0% | -5.6 | 2.3%
CCC(=O)OCC(=O)[C@@]1(OC(=O)CC)[C@@H](C)C[C@H]2[C@@H]3CCC4=CC(=O)C=C[C@]4(C)[C@@]3(Cl)[C@@H](O)C[C@@]21C | 23.7µM* | 16.4µM* | ? | -58.5* | -19.0%
C=C(C)COc1ccc(-c2nc(N)ncc2-c2ccc(Br)cc2)c(O)c1 | ? | ? | ? | 0.0 | -24.9%
COc1ccc(N2C(=O)/C(=C/c3ccc([N+](=O)[O-])cc3)C=C2c2ccccc2)cc1 | 3.66µM* | 2.91µM* | -2.3% | ? | -1.5%
Cc1cccc(N2CCN(C(=O)c3ccc(Cl)c(S(=O)(=O)NCc4ccco4)c3)CC2)c1C | ? | ? | ? | 13.0 | 16.4µM*
Cc1ccc(S(=O)(=O)N(CC(=O)N(C(C)C)C(C)C)C(=O)N2CCN(C)CC2)cc1 | 9.2% | 9.1% | 7.9% | 18.5 | 20.4%
Nc1ccc2c(c1)C(=O)CCC2 | -7.7% | -21.8% | -3.6% | -13.5 | 15.3%
CC(C)CN1C(=O)c2ccc(NC(=O)c3ccccc3F)cc2C1=O | -18.3% | -4.7% | 20.3% | -3.0 | 29.5%
COc1cc(C=O)ccc1Oc1ccc(S(=O)(=O)N2CCOCC2)cc1[N+](=O)[O-] | -9.6% | -29.2% | -2.8% | -57.2* | -2.0%
COc1ccc2[nH]c(=O)c(CN(Cc3cccs3)C(=S)NCC3CCCO3)cc2c1 (centres undefined) | 23.1µM* | 23.1µM* | 6.9% | -3.9 | -0.5%
CCC(Oc1ccccc1)C(=O)Nc1ccc(O)c(-c2nc3cc(C)ccc3o2)c1 (centres undefined) | -27.8% | ? | · | · | ·
COc1ccccc1NC(=O)COC(=O)Cn1c(C)csc1=O | -6.9% | ? | -4.8% | -16.6 | 0.2%
Cc1sc(NC(=O)c2ccccc2F)c(CN2CCCCC2)c1C | 20.6µM* | 23.1µM* | 3.8% | -28.2 | 3.6%
N[C@]1(C(=O)O)CCc2cc(P(=O)(O)O)ccc21 | -118.0% | 2.9% | · | · | ·
CCOc1nc2ccccc2cc1/C=C/C(=O)O | -15.9% | -15.0% | 12.2% | 21.5 | 20.1%
Cc1ccccc1N(C(=O)c1cccs1)c1nc2ccccc2s1 | 23.1µM* | 18.4µM* | -6.2% | -22.4 | -6.2%
COc1ccc(N2CCN(C(=O)C3CCN(S(=O)(=O)N4CCOCC4)CC3)CC2)cc1 | ? | 13µM* | -6.4% | 13.3 | -3.4%
Cc1cc(C(=O)OC(C(=O)Nc2cccc(C(F)(F)F)c2)c2ccccc2)c(C)o1 (centres undefined) | ? | 20.6µM* | ? | 0.3 | ?
Cc1ccc(Nc2c([N+](=O)[O-])cc(C(=O)N3CC(=O)Nc4ccccc43)cc2[N+](=O)[O-])c(C)c1 | 14.6µM* | ? | -18.0% | -11.2 | -28.2%
CCN(CC)CCCN=C1N[C@@H](c2cccc(C(F)(F)F)c2)C(C(=O)OC)=C(C)N1CC | ? | -86.3% | ? | -25.8 | ?
CC1CN(S(=O)(=O)c2cc(C(=O)N3CCCCC3C)ccc2Cl)CC(C)O1 (centres undefined) | -78.3% | 1.84µM* | -14.5% | 37.2 | -10.5%
SMILES | DT40 TDP1 CPT | DT40 TDP1 no CPT | HT1080-NT tox | IL1B secr inh | HT1080 IDH1KD tx
COc1cccc(NC(=S)NN=C2CCCCCC2)c1 | 3.66µM* | 5.17µM* | -14.4% | 33.0 | -27.3%
COC(=O)c1cc(CNC(=O)c2ccc(N(C)C)cc2)cc(NC(=O)c2ccccc2Cl)c1 | -0.1% | -27.5% | · | · | ·
CCOC(=O)c1c(NC(=O)C(C)Sc2cn(CCNC(=O)c3c(F)cccc3F)c3ccccc23)sc2c1CCC2 (centres undefined) | 20.6µM* | 16.4µM* | · | · | ·
CCCCn1nnnc1NCc1ccc(N2CCCC2)cc1 | ? | ? | 2.1% | 0.1 | -2.6%
O=[N+]([O-])c1ccc(-c2ccc(/C=N/O)o2)cc1 | -22.1% | ? | -4.6% | 8.8 | -7.5%
FC(F)Sc1ccc(NC(=S)NC2CCCC2)cc1 | ? | 16.4µM* | -9.1% | -3.0 | -17.2%
CC(C)(CO)NC(=O)c1cnn(-c2ncc3c(n2)-c2ccccc2CC3)c1C1CC1 | 5.8%[9.04 µM] | -24.7% | · | · | ·
COc1ccc(C2(c3ccc(OC)cc3)NC(=O)N(Cn3nnc4ccccc4c3=O)C2=O)cc1 | 20.6µM* | ? | -16.0% | -9.5 | -13.9%
COc1ccc(C)cc1NC(=O)CN(c1ccc(F)cc1)S(C)(=O)=O | 0.0% | -2.2% | -0.2% | -7.1 | 3.9%
CCOC(CNc1c([N+](=O)[O-])c(=O)n(C)c(=O)n1C)OCC | -3.6% | -2.3% | 3.9% | -12.3 | ?
O=C(CCCN1C(=O)/C(=C/c2cccs2)SC1=S)NNC(=O)c1ccncc1 | ? | ? | -10.3% | 0.0 | -10.9%
COc1ccc(C2=NN(C(=O)CSc3ncccn3)C(c3cccc(OC)c3OC)C2)cc1 (centres undefined) | ? | ? | 0.0% | -12.0 | 19.7%
CC1Oc2ccccc2C=C1/C=N\NC(=O)c1cccnc1 (centres undefined) | -12.5% | -27.2% | -0.7% | 13.8 | 1.3%
CC(C)S(=O)(=O)c1csc(NC(=O)Nc2cccc([N+](=O)[O-])c2)c1Cl | 16.4µM* | 14.6µM* | -3.9% | -16.7 | 16.4%
C[C@@H]1CN([C@@H](C)CO)C(=O)CCCn2nncc2CO[C@H]1CN(C)C(=O)NC1CCCCC1 | -0.9% | -9.6% | 4.8% | 31.6 | 3.6%
Cc1sc(NC(=O)Cc2ccc3c(c2)OCO3)nc1-c1ccc2c(c1)CCN2C(=O)c1cccc(F)c1 | 11.6µM* | 9.2µM* | -4.1% | 5.0 | -17.7%
O=C(CCc1ccccc1)NC(NC(=S)Nc1ccc(Br)cc1)C(Cl)(Cl)Cl (centres undefined) | 23.1µM* | 23.1µM* | 17.8µM* | -2.5 | ?
Cc1ccc(Nc2nnc(SCC(=O)Nc3cc(C(=O)O)ccc3C)s2)c(C)c1 | -22.6% | -2.6% | ? | 6.4 | 7.7%
N#Cc1ccc(CN2CCN(C(=O)CNS(=O)(=O)c3ccc4c(c3)OCCCO4)CC2)cc1 | -19.7% | -22.5% | -2.5% | 15.0 | 0.0%
Cc1nc(C(F)(F)F)ccc1C(=O)N1CCCC(C(=O)O)CC1 (centres undefined) | -5.7% | -1.7% | 24.7% | 0.0 | 19.5%
O=C(Nc1ccc(F)c(F)c1)c1ccc(F)c(S(=O)(=O)N2CCC3(CC2)OCCO3)c1 | 16.4µM* | 13µM* | ? | -59.9* | ?
NC(=S)N=Nc1c(O)n(Cc2ccccc2)c2ccccc12 | 5.8µM* | 6.51µM* | -20.9% | 11.0 | -22.8%
Cc1noc(C)c1C(=O)N1CCC2(CCN(C(=O)Nc3ccccc3)CC2)CC1 | -4.7% | -3.1% | · | · | ·
O=c1ccc2cc(S(=O)(=O)Nc3ccc(F)c(Cl)c3)ccc2[nH]1 | -1.6% | -26.4% | · | · | ·

From PubChem BioAssay
